Shown are actives, neighbours in structure and some others; about 2.4% of the full set was active somewhere.
GLS inh: blocks human kidney-isoform glutaminase activity. 0.21% of 410,000 active. Potency, µM (doses to about 45.5 µM), usual class: inhibitors. GLS enzymatic activity, qHTS titration. AID 624170. O94925
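Two-point fluorescence kinetic (t0, 30 min RT) for hKGA; glutamate detected via glutamate oxidase–HRP–Amplex Red. Substrate: 1 mM L-glutamine solution; buffer 45 mM KH2PO4, pH 8.2.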
Pol kappa inh: DNA polymerase kappa (human) inhibition; Q9UBT6; Potency, µM (series often up to 107 µM), hits mostly inhibitors; purified Pol kappa, fluorescent DNA synthesis assay, 10 min; 0.53% of 400,000 active
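Enzyme at 10 nM met test compounds for 15 min at room temperature. Substrate addition (50 nM final) began the reaction, which was monitored by fluorescence at 0 and 10 min.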
GCN5L2 inh: inhibitors of human GCN5L2 histone acetyltransferase. GCN5L2 HAT assay, ThioGlo1 CoA-SH fluorescence. Potency, µM (titrated, usually from 58.9 µM), usual class: inhibitors. AID 504327. 0.21% of 390,000 active
Target sequence (Q92830 whole entry, looked up): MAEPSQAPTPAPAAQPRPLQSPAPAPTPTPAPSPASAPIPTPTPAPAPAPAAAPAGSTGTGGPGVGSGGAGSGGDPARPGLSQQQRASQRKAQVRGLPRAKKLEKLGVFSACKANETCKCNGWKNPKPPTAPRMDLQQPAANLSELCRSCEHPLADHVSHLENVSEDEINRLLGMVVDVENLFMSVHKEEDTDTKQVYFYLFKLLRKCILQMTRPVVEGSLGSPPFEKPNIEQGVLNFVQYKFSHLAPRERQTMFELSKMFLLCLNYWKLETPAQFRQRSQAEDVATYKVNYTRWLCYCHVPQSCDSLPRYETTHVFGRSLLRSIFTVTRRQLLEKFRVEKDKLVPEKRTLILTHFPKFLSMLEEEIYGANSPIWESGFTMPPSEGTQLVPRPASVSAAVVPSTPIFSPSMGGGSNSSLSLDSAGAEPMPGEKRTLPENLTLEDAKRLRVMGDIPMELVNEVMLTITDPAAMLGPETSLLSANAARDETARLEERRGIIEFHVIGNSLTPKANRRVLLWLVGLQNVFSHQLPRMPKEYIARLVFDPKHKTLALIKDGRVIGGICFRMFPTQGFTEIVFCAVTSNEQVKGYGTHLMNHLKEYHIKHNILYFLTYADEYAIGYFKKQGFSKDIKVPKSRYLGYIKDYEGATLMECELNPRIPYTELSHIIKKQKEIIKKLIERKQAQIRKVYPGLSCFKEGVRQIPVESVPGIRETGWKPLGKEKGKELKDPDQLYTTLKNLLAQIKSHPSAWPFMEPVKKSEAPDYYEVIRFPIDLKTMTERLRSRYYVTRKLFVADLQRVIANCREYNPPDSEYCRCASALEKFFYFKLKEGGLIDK
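Fluorescence readout, Ex340nm/Em540nm: ThioGlo1 (50uM final) reacts with free CoA thiol released as 20nM GCN5L2 acetylates H3(1-25) peptide (75uM) using acetyl-CoA (70uM). Compound and enzyme sat 15 min beforehand; 20 min room-temperature reaction.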
Pol iota inh: blocks human DNA polymerase iota activity. Q9UNA4. Pol iota fluorescent replication assay, 10 min. Potency, µM (top dose mostly 115 µM), hits mostly inhibitors. 1% of 390,000 active. AID 588590
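Pol iota at 10 nM preincubated 15 min with compounds at room temperature; reaction started with fluorescent substrate, 50 nM final. Fluorescence read kinetically at 0 and 10 min; buffer-only wells as negative control.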
Pol beta inh: blocks human DNA polymerase beta activity; AID 485314; P06746; 1.3% of 340,000 active; Potency, µM (doses to about 114 µM), actives largely listed as inhibitors; Pol beta primer extension/strand displacement, fluorescence kinetic
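Preincubation: enzyme (10 nM) with compound, 15 min, RT. Reaction: substrate added to 50 nM final. Reads: 0 and 10 min. Analysis: normalized, Hill fit.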
Pol eta inh: DNA polymerase eta (human) inhibition; Q9Y253; recombinant Pol eta, fluorescent DNA replication assay; Potency, µM (series often up to 114 µM), usual class: inhibitors; 1.2% of 390,000 active
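Fluorescent replication assay: 50 nM final substrate added after a 15 min room-temperature compound preincubation with 10 nM enzyme. Signal taken at 0 min and again at 10 min.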
Of the large screens only hits and unclear results are named; the others gave an inactive call; ! = not confirmed by another sample. Calls come from the whole dose curve; as a rule, active = well fitted inhibition curve with a large enough effect; inconclusive = small, poorly fitted or top-dose-only effect, or another doubt; inactive = no such curve, though single readings can be large or run the other way.

CC(Oc1ccc(Br)cc1)C(=O)N(Cc1nc(-c2ccccc2)no1)C(C)C (stereo not drawn)	Pol kappa inh inconclusive, Pol eta inh inconclusive
NC(Cc1cc(O)c(O)cc1O)C(=O)O (stereo not drawn)	Pol kappa inh 0.67µM, GCN5L2 inh 0.63µM, Pol iota inh 0.4µM, Pol beta inh 0.11µM, Pol eta inh 0.28µM (no result: GLS inh)
CC(=O)NCC(N)C(=O)c1ccc(Cl)c(Cl)c1 (stereo not drawn)	none (no result: GLS inh, GCN5L2 inh, Pol beta inh, Pol eta inh)
NC(=O)[C@H](Cc1ccccc1)NC(=O)[C@H](Cc1c[nH]c2ccccc12)NC(=O)[C@@H]1CCCN1C(=O)[C@@H](N)Cc1ccc(O)cc1	none (no result: GLS inh, GCN5L2 inh, Pol iota inh, Pol beta inh, Pol eta inh)
C=C1CCC(O)C/C1=C/C=C1\CCC[C@]2(C)[C@@H]([C@H](C)CCCC(C)C)CC[C@@H]12 (stereo partly drawn)	none (no result: GLS inh, Pol iota inh, Pol beta inh, Pol eta inh)
CC1(C)C(=O)CC[C@]2(C)C3C(=O)C=C4[C@H]5C[C@@](C)(C(=O)O)CC[C@]5(C)CC[C@]4(C)[C@]3(C)CC[C@@H]12 (stereo partly drawn)	Pol beta inh 45µM
COc1cc([C@@H]2c3cc4c(cc3[C@H](O)[C@H]3COC(=O)[C@@H]23)OCO4)cc(OC)c1OC	Pol iota inh inconclusive (no result: GLS inh, GCN5L2 inh, Pol beta inh, Pol eta inh)
NCC(CC(=O)O)C1CCCCC1 (stereo not drawn)	Pol iota inh 100µM
N[C@@H](CCl)C(=O)O	none
COc1ccc(-c2nn3c(=O)cc(CN4CCN(S(=O)(=O)c5ccc(C)cc5)CC4)nc3s2)cc1	none
CCC1(C)OC(c2ccccc2)=C/C(=C/C=C2C(=O)NC(=O)NC2=O)O1 (stereo not drawn)	Pol iota inh 28µM, Pol beta inh inconclusive
Cc1cc(C)cc(N2C(=O)NC(=O)/C(=C\c3cccn3-c3ccc(Cl)cc3)C2=O)c1	Pol iota inh inconclusive, Pol eta inh 22µM
C[C@H](CCC(=O)O)[C@H]1CC[C@H]2[C@@H]3CC[C@@H]4C[C@H](O)CC[C@]4(C)[C@H]3CC[C@]12C	Pol kappa inh inconclusive, GCN5L2 inh 25µM!, Pol iota inh inconclusive (no result: Pol beta inh)
COC(C(=O)C(O)C(C)O)C1Cc2cc3cc(OC4CC(OC5CC(O)C(OC)C(C)O5)C(OC(C)=O)C(C)O4)c(C)c(O)c3c(O)c2C(=O)C1OC1CC(OC2CC(OC3CC(C)(O)C(OC(C)=O)C(C)O3)C(O)C(C)O2)C(O)C(C)O1 (stereo not drawn)	Pol kappa inh 21µM (no result: Pol iota inh, Pol beta inh, Pol eta inh)
COc1cc(/C=C2/C(=O)NC(=O)N(c3ccccc3)C2=O)ccc1O	none
CC[n+]1c(/C=C/N(C)c2ccccc2)sc2ccc(Cl)cc21	Pol iota inh inconclusive, Pol beta inh 50µM
CN(C)C1C(=O)C(C(N)=O)C(=O)C2(O)C(=O)C3C(=O)c4c(O)cccc4C(C)(O)C3C(O)C12 (stereo not drawn)	GLS inh 6.3µM, Pol kappa inh 2.8µM, GCN5L2 inh 10µM (no result: Pol iota inh, Pol beta inh, Pol eta inh)
CCOc1cc(/C=C2/C(=O)NC(=O)N(c3ccc(CC)cc3)C2=O)ccc1OC(=O)c1cccs1	GLS inh inconclusive, Pol eta inh 45µM
NC(N)=N/N=C/c1cn(-c2ccccc2)nc1-c1cccs1	Pol beta inh 28µM
O=C1C=Cc2ccccc2C1=O	GCN5L2 inh 28µM, Pol beta inh inconclusive (no result: GLS inh, Pol kappa inh, Pol iota inh, Pol eta inh)
NC(=O)C1CCN(/C=C2\C(=O)NC(=O)N(Cc3ccco3)C2=O)CC1	Pol kappa inh 79µM, Pol iota inh 20µM, Pol beta inh inconclusive, Pol eta inh 18µM
COc1cc(/C=C/[N+](=O)[O-])ccc1O	Pol iota inh 32µM
CCn1c(O)c(C=Nc2ccc(N3CCOCC3)c(Br)c2)c(=O)n(CC)c1=S	GCN5L2 inh inconclusive
CCN(CC)c1ccc(/C=C/[N+](=O)[O-])cc1	Pol iota inh inconclusive
O=C(O)c1cc(Oc2ccc([N+](=O)[O-])cc2)cc(Oc2ccc([N+](=O)[O-])cc2)c1	GCN5L2 inh inconclusive (no result: GLS inh, Pol iota inh, Pol beta inh, Pol eta inh)
O=c1[nH]c(=S)[nH]c(O)c1N=Nc1ccc(S(=O)(=O)N2CCc3ccccc32)cc1	Pol beta inh 79µM
CC(C)n1c(O)c(C2c3cc(Cl)ccc3Oc3[nH]c(=O)n(C(C)C)c(=O)c32)c(=O)[nH]c1=O (stereo not drawn)	GLS inh inconclusive, GCN5L2 inh 28µM, Pol iota inh 16µM, Pol eta inh inconclusive
O=S(=O)(O)C(F)(F)C(F)(F)C(F)(F)C(F)(F)C(F)(F)C(F)(F)C(F)(F)C(F)(F)F	none (no result: Pol kappa inh, GCN5L2 inh, Pol iota inh, Pol beta inh, Pol eta inh)
CN(C)[C@@H]1C(=O)C(C(N)=O)=C(O)[C@@]2(O)C(=O)C3=C(O)c4c(O)ccc(Cl)c4[C@@](C)(O)[C@H]3C[C@@H]12	none
O=c1c2ccccc2nc(-c2cccs2)n1-c1ccccc1	Pol beta inh inconclusive
C[C@@H]1[C@H](O)[C@@H](C)C=CC=CCCC=CC=CC=CC=C[C@H](O[C@H]2O[C@@H](C)[C@H](O)[C@@H](N)[C@@H]2O)CC2O[C@](O)(C[C@@H](O)[C@H](O)CC[C@@H](O)C[C@@H](O)C[C@@H](O)CC(=O)O[C@H]1C)C[C@H](O)[C@H]2C(=O)O	none (no result: Pol kappa inh, GCN5L2 inh, Pol iota inh, Pol beta inh, Pol eta inh)
CN(C)C1C(=O)C(C(N)=O)=C(O)[C@@]2(O)C(=O)C3=C(O)c4c(O)cccc4[C@](C)(O)C3C(O)C12 (stereo partly drawn)	Pol kappa inh 2.8µM (no result: GLS inh, Pol iota inh, Pol beta inh, Pol eta inh)
O=C(NN=Cc1ccc(N(CCCl)CCCl)cc1)c1cc(=O)[nH]c(=O)[nH]1	Pol iota inh inconclusive (no result: GCN5L2 inh, Pol beta inh)
C[N+]1([O-])[C@@H]2CC(OC(=O)[C@@H](CO)c3ccccc3)C[C@@H]1[C@H]1O[C@H]12 (stereo partly drawn)	GCN5L2 inh 10µM! (no result: Pol iota inh, Pol beta inh, Pol eta inh)
COc1cc2c(c(OC)c1OC)-c1ccc(OC)c(=O)cc1[C@H](NC(C)=O)CC2	none (no result: GLS inh, Pol iota inh, Pol beta inh, Pol eta inh)
C=C/C(=C/C(=O)C[C@H](C)C[C@@H](C)CC[C@H](O)[C@H](C)C(=O)C[C@@H](O)[C@H](C)[C@@H](C)OC(=O)C[C@@H](O)C1=C(C)C(=O)OC1=O)CC	Pol kappa inh 4.7µM, GCN5L2 inh 3.2µM (no result: GLS inh, Pol iota inh, Pol beta inh, Pol eta inh)
CCn1c(O)c(C=Nc2ccc(N3CCOCC3)cc2)c(=O)n(CC)c1=S	GCN5L2 inh inconclusive, Pol beta inh 18µM
CN(C)[C@@H]1C(=O)C(C(N)=O)=C(O)[C@@]2(O)C(=O)C3=C(O)c4c(O)cccc4[C@@](C)(O)C3C[C@@H]12 (stereo partly drawn)	Pol kappa inh 79µM, Pol iota inh inconclusive (no result: Pol beta inh)
CCCCC/C=C\C/C=C\C/C=C\C/C=C\CCCC(=O)O	Pol kappa inh 13µM!, GCN5L2 inh 22µM! (no result: GLS inh, Pol iota inh, Pol beta inh, Pol eta inh)
Oc1ccc(/C=N/NP(=S)(c2ccccc2)c2ccccc2)c(O)c1O	Pol iota inh inconclusive, Pol beta inh 14µM, Pol eta inh inconclusive (no result: GLS inh)
